Measured values as given in PubChem BioAssay AID623911 (Vanderbilt High Throughput Screening Facility, 2012).
Out of some 2,100 compounds screened, about 770 (37%) were called active. The list shows a part of the results. Values without a mark were called inactive.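 Rule for the calls: active = by-eye trace score of 1 for enhancers or -1 for inhibitors, so actives lie on both sides (some results past the limit were not filed as active); inactive = score 0, or 3 fluorescent, or 4 baseline rise.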

target: G protein-activated inward rectifier potassium channel 2 (Homo sapiens) + G protein-activated inward rectifier potassium channel 1 (Homo sapiens) (UniProt P48051+P48549); test: GIRK1/2 thallium flux modulators, retest, confirmation, cell-based, HEK293 rmGlu8/hGIRK1/2, FluoZin-2 (AID 623911); settings: HEK293 rmGlu8/hGIRK1/2, thallium flux FluoZin-2; actives lie on both sides
Sequence (P48051 whole entry, looked up): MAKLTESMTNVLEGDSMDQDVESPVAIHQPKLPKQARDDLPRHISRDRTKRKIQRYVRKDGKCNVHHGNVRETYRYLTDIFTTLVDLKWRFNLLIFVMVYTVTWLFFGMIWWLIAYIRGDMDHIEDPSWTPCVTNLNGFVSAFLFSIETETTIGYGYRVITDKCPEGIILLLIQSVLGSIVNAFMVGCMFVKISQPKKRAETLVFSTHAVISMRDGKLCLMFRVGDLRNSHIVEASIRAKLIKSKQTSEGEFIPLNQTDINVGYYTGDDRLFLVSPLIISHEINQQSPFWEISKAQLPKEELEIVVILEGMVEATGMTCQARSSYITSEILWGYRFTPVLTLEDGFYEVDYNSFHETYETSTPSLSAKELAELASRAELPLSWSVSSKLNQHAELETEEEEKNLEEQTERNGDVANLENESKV
Sequence (P48549 whole entry, looked up): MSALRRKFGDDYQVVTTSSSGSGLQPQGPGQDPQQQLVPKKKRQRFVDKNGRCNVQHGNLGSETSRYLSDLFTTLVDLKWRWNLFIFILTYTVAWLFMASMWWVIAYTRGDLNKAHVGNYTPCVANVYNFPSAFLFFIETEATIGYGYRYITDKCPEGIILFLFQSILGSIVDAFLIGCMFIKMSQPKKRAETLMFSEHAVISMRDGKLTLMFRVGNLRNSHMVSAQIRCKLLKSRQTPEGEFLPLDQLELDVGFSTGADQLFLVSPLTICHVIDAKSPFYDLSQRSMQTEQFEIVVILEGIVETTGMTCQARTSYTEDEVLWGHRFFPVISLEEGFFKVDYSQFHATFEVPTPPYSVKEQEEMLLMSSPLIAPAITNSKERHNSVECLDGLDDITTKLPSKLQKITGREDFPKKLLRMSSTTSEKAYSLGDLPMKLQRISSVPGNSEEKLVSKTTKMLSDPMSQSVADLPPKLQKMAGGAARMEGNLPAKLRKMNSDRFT

Compound | manual score
Cc1ccccc1C1=NCC(=S)Nc2ccc(Cl)cc21 | 0
Cc1nn(C)cc1/C=C1/CC2C3CC=C4CC(O)CCC4(C)C3CCC2(C)C1=O (stereo not given) | -1 (active)
S=C1CN=C(c2ccccc2Cl)c2cc(Cl)ccc2N1 | 1 (active)
Cn1cccc1CNCCc1ccccc1 | 0
Cc1ccc(-c2nc(N(C)C3CCN(C)CC3)c3ccccc3n2)cc1 | 0
CN1/C(=C\C=C\C2=[N+](C)c3ccc4ccccc4c3C2(C)C)C(C)(C)c2ccccc21 | 3
CCN(CC)CCNCC(=O)Nc1ccc(Cl)cc1C(=O)c1ccccc1 | -1 (active)
O=C(Cc1ccccc1)N1CCN(C/C=C/c2ccccc2)CC1 | 0
CCCCn1c(C)c(C(=O)OCC)c2c(CN3CCOCC3)c(O)ccc21 | -1 (active)
CCN(c1ccc(C(O)(C(=O)OC)C(F)(F)F)cc1)S(=O)(=O)c1ccc(C)cc1 (stereo not given) | -1 (active)
O=c1[nH]c(=S)n(CCC2=CCCCC2)c(O)c1C=NCCCn1ccnc1 | 3
O=C(c1cc2ccccn2n1)N1CCC2(CC1)OCCO2 | 0
O=c1cc(C(F)(F)F)c2cc3c4c(c2o1)CCCN4CCC3 | 3
O=C(Nc1ccc(Cl)cc1)Nc1nccs1 | 1 (active)
CCOC(=O)C1=C(NC(=S)NC(=O)c2ccccc2)c2ccccc2CC12CCCC2 | 0
CC(C)Oc1cc(-n2c(=S)[nH]c3ccccc3c2=O)c(Cl)cc1Cl | 1 (active)
CCN1/C(=C\C=C\C2=[N+](CC)c3ccccc3C2(C)C)C(C)(C)c2ccccc21 | 3
Cc1ccc(OCC(=O)NCCN2CCN(C(=O)COc3ccc(C)cc3)CC2)cc1 | 0

Compound | manual score
c1ccc2c(CNC3CCCCC3)c[nH]c2c1 | -1 (active)
S=C1CN=C(c2ccccc2)c2cc(Cl)ccc2N1 | 0
C/C(=N\Nc1ccccc1)c1c(O)n(C)c(=O)n(C)c1=O | 0
CNC(=O)OCCc1nccn1C | 0
COc1ccc(CC2C(=O)NC(=O)NC2=O)c(OC)c1 | 0
O=C(c1ccccc1)c1cn(CC(=O)N2CCOCC2)c2ccccc12 | 0
Cc1ccc2nc(N3CCC(C(=O)N4CCC5(CC4)OCCO5)CC3)sc2c1 | 0
CC(C)CCn1c(=O)c(C(=O)Nc2ccccc2S(N)(=O)=O)c(O)c2ccccc21 | 0
CC(C)N1C(=O)/C(=C/C=C/c2ccco2)C(=O)N(Cc2ccco2)C1=O | 0
Fc1ccc(NC2=NCCS2)cc1Cl | 0
CCOC(=O)C(O)(c1ccc(N(CC)S(=O)(=O)c2ccc(C)cc2)cc1)C(F)(F)F (stereo not given) | -1 (active)
Nc1c(C(=O)OC2CCCCC2)c2nc3ccccc3nc2n1CC1CCCO1 (stereo not given) | 0
C=CCOC(=O)COc1cc(C)cc2oc(=O)c3c(c12)CCC3 | 0
CC/C(=C\C=C\[C@@H]1C=C[C@@H]2CCC[C@H]2[C@@H]1C(=O)c1ccc[nH]1)[C@@H]1O[C@@H]([C@@H](C)C(=O)O)CC[C@@H]1C | 0
N=c1sc2c(n1Cc1ccccc1)CCCC2 | -1 (active)
COc1cc(-n2c(=S)[nH]c3ccccc3c2=O)c(Cl)cc1Cl | 1 (active)
CC(=NCC1CCCO1)c1c(O)n(-c2ccc(C)cc2)c(=O)[nH]c1=O (stereo not given) | 0
